# Source: PubChem BioAssay AID1159580 (chemical genetic matrix, 2015)
# Out of some 5,500 compounds screened, about 2,000 (36%) were called active. Roughly 18% stayed inconclusive and do not appear here. Some of the results follow. Unmarked numbers belong to inactive results. Cut-off read from the data, not from the text of the source: active = normalized growth mostly below about 0.91 (no sharp cut-off); inconclusive = no clear call, values can overlap the other calls; inactive = mostly above about 0.92.
# Experiment: chemical genetic growth profiling, strain panel (AID 1159580);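 note: tested at 20 µM; growth read once vehicle control cultures reached saturation at 30 °C; 1 = growth at the plate median or of vehicle wells; lower values mean less growth of the strain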
# Settings: S. cerevisiae deletion strains, growth OD
# [1] = locus YAL013W, strain DEP1, hits give low values
# [2] = locus YBR229C, strain ROT2, hits give low values
# [3] = locus YCL061C, strain MRC1, hits give low values
# [4] = locus YDL101C, strain DUN1, hits give low values
# [5] = locus YDL134C, strain PPH21, hits give low values
# [6] = locus YDR150W, strain NUM1, hits give low values
# [7] = locus YEL061C, strain CIN8, hits give low values
# [8] = locus YGR078C, strain PAC10, hits give low values
# [9] = locus YHR030C, strain SLT2, hits give low values
# [10] = locus YHR087W, strain rtc3, hits give low values
# [11] = locus YJR043C, strain POL32, hits give low values
# [12] = locus YJR075W, strain HOC1, hits give low values
# [13] = locus YKL190W, strain CNB1, hits give low values
# [14] = locus YLR039C, strain RIC1, hits give low values
# [15] = locus YLR058C, strain SHM2 (second series), hits give low values
# [16] = locus YLR085C, strain ARP6, hits give low values
# [17] = locus YLR262C, strain YPT6, hits give low values
# [18] = locus YML094W, strain GIM5, hits give low values
# [19] = locus YMR219W, strain ESC1, hits give low values
# [20] = locus YMR263W, strain SAP30, hits give low values
# [21] = locus YNL153C, strain GIM3, hits give low values
# [22] = locus YNL298W, strain CLA4 (second series), hits give low values
# [23] = locus YNL322C, strain KRE1, hits give low values
# [24] = locus YNR030W, strain Alg12, hits give low values
# [25] = locus YPL055C, strain LGE1, hits give low values
# [26] = locus YPL241C, strain CIN2, hits give low values
# [27] = locus YPR135W, strain CTF4, hits give low values
# [28] = locus YJL187C, strain SWE1, hits give low values
structure (smiles),measurement,setting,value
Cn1c2c(c(=O)n(C)c1=O)CN(CCCCCCO)CN2,normalized growth,[1],1
same,normalized growth,[2],1.01
same,normalized growth,[3],1.01
same,normalized growth,[4],1
same,normalized growth,[5],1.02
same,normalized growth,[6],0.982
same,normalized growth,[7],1.01
same,normalized growth,[8],0.999
same,normalized growth,[9],1.07
same,normalized growth,[10],1
same,normalized growth,[11],0.99
same,normalized growth,[12],1.01
same,normalized growth,[13],0.994
same,normalized growth,[14],1.02
same,normalized growth,[15],1
same,normalized growth,[16],1.1
same,normalized growth,[17],1.03
same,normalized growth,[18],1.05
same,normalized growth,[19],1
same,normalized growth,[20],1
same,normalized growth,"locus YMR307W, strain GAS1, hits give low values",1.04
same,normalized growth,"locus YNL128W, strain TEP1, hits give low values",1.01
same,normalized growth,[21],0.999
same,normalized growth,[22],1.1
same,normalized growth,[23],0.998
same,normalized growth,[24],1.04
same,normalized growth,[25],1.02
same,normalized growth,[26],1.05
same,normalized growth,[27],1.02
CCCCCCCCCCCCN1CNC(=S)NC1,normalized growth,[1],0.804 (active)
same,normalized growth,[2],0.81 (active)
same,normalized growth,[3],0.68 (active)
same,normalized growth,[4],0.652 (active)
same,normalized growth,[5],0.451 (active)
same,normalized growth,[6],0.846
same,normalized growth,[7],0.441 (active)
same,normalized growth,[8],0.813 (active)
same,normalized growth,[9],0.291 (active)
same,normalized growth,[10],0.767 (active)
same,normalized growth,[28],0.688 (active)
same,normalized growth,[11],0.727 (active)
same,normalized growth,[12],0.858 (active)
same,normalized growth,[13],0.515 (active)
same,normalized growth,[14],0.985
same,normalized growth,[15],0.988
same,normalized growth,[16],0.141 (active)
same,normalized growth,[17],1.01
same,normalized growth,[18],0.513 (active)
same,normalized growth,[19],0.786 (active)
same,normalized growth,[20],0.782 (active)
same,normalized growth,[21],0.801 (active)
same,normalized growth,[22],0.325 (active)
same,normalized growth,[23],0.956
same,normalized growth,[24],0.419 (active)
same,normalized growth,"locus YOL006C, strain TOP1, hits give low values",0.123 (active)
same,normalized growth,[25],0.541 (active)
same,normalized growth,[26],0.484 (active)
same,normalized growth,[27],0.382 (active)
S=C1NCN(CCN2CCCC2)CN1,normalized growth,[1],1
same,normalized growth,[2],0.996
same,normalized growth,[3],0.988
same,normalized growth,[4],0.984
same,normalized growth,[5],0.975
same,normalized growth,[6],0.96
same,normalized growth,[7],1.03
same,normalized growth,[8],0.997
same,normalized growth,[9],1.04
same,normalized growth,[10],1.04
same,normalized growth,[28],1.01
same,normalized growth,[11],0.986
same,normalized growth,[12],0.997
same,normalized growth,[13],0.977
same,normalized growth,[14],0.991
same,normalized growth,[15],1.01
same,normalized growth,[16],0.98
same,normalized growth,[17],0.972
same,normalized growth,[18],1
same,normalized growth,[19],1.01
same,normalized growth,[20],1
same,normalized growth,[21],0.993
same,normalized growth,[22],0.987
same,normalized growth,[23],0.995
same,normalized growth,[24],0.994
same,normalized growth,[25],1.01
same,normalized growth,[26],0.973
same,normalized growth,[27],0.962
